{
  "source": "paper PMC4552634",
  "about": "“A New Set of Chemical Starting Points with Plasmodium falciparum Transmission-Blocking Potential for Antimalarial Drug Discovery” (PLoS ONE, 2015)",
  "note": "Out of some 13,000 compounds screened, about 3,200 (25%) showed an effect of 50% or more. This is one part of the list.",
  "data": [
    {"tested_on": "P. falciparum stage V gametocytes", "set-up": "BacTiter-Glo ATP luminescence viability of purified stage V gametocytes in 384-well plates, per cent inhibition versus DMSO", "conditions": "48 h, 5 µM; inhibitor", "units": {"% Inhibition": "%"}, "values": [
      {"molecule": "c1cc(-c2ccc(CN3CCCCC3)cc2)cc(-c2nc3ccccc3[nH]2)c1", "note": "[TCMDC-133917]", "% Inhibition": -5.733},
      {"molecule": "O=C(N[C@@H](Cc1ccccc1)C(=O)NCCN1CCOCC1)c1ccc(O)c(-c2ccc(Cl)c(Cl)c2)c1", "note": "[TCMDC-140851]", "% Inhibition": 14.71},
      {"molecule": "Cc1cc(N(C)CCCN(C)C)nc(Nc2ccc(Cl)cc2)n1", "note": "[TCMDC-136887]", "% Inhibition": 28.42},
      {"molecule": "COc1ccc2nccc([C@@H](O)CN3CCC(NCc4nc5ccc(F)cc5[nH]4)CC3)c2c1", "note": "[TCMDC-140651]", "% Inhibition": -60.2},
      {"molecule": "Cc1nc(N)nc(N)c1-c1cc(Cl)c(Cl)c(Cl)c1", "note": "[TCMDC-137398]", "% Inhibition": 11.14},
      {"molecule": "N#Cc1ccc2c(c1)CN(CCCCNC(=O)c1ccc(-c3ccccc3)cc1)CC2", "note": "[TCMDC-139091]", "% Inhibition": 8.247},
      {"molecule": "COc1ccc(NC(=O)/C=C/c2ccccc2Cl)cc1OCCN1CCC(Cc2cc3ccccc3[nH]2)CC1", "note": "[TCMDC-140920]", "% Inhibition": -36.18},
      {"molecule": "Cc1cc(N[C@@H](Cc2ccccc2)C(=O)NC2CCCC2)nc(NCC2CCCCC2)n1", "note": "[TCMDC-134927]", "% Inhibition": -16.19},
      {"molecule": "CCOc1ccc(Nc2ccc3nonc3c2S(=O)(=O)Nc2ccc(OCC)cc2)cc1", "note": "[TCMDC-138325]", "% Inhibition": -11.05},
      {"molecule": "O=C(/C=C/c1ccc(Cl)c(Cl)c1)NCCCCCN1CCCN(C(=O)Nc2cccc(C(F)(F)F)c2)CC1", "note": "[TCMDC-135758]", "% Inhibition": 79.21},
      {"molecule": "CCOc1c(Br)cc(C)cc1CNCCCNc1nc2ccccc2[nH]1", "note": "[TCMDC-140090]", "% Inhibition": 7.25},
      {"molecule": "CN(C)CCC1CCCc2ccc(NC(=O)Nc3ccc(-c4ccncc4)c4ccccc34)cc21", "note": "(stereo not shown) [TCMDC-139156]", "% Inhibition": -24.46},
      {"molecule": "CCCCCCN1CCCN(Cc2cccc(C(=O)Nc3ccc(C(C)(C)C)cc3)c2)CC1", "note": "[TCMDC-135993]", "% Inhibition": -6.517},
      {"molecule": "CCNc1cc(C(=O)N[C@@H](Cc2ccccc2)[C@H](O)CN[C@H]2CCc3ccccc32)cc(N2CCCC2=O)c1", "note": "[TCMDC-138917]", "% Inhibition": 52.85},
      {"molecule": "O=C(/C=N/O)Nc1ccccc1[N+](=O)[O-]", "note": "[TCMDC-123981]", "% Inhibition": -3.715},
      {"molecule": "COc1cc(Cc2cnc(N)nc2N)cc(OCCCOc2ccccc2)c1OC", "note": "[TCMDC-137687]", "% Inhibition": 38.19},
      {"molecule": "CC(=O)N[C@H](C(=O)Nc1ccc(-c2cccc(-c3nc4c(C)cccc4[nH]3)c2)cc1)C(C)C", "note": "[TCMDC-136853]", "% Inhibition": -50.38},
      {"molecule": "Nc1c2ccccc2nc2cc(C(F)(F)F)ccc12", "note": "[TCMDC-142006]", "% Inhibition": 51.79},
      {"molecule": "CSc1ccc2ccccc2c1CNCCCCCCNCc1c(SC)ccc2ccccc12", "note": "[TCMDC-137758]", "% Inhibition": 72.82},
      {"molecule": "CCc1cn2c3c(cc(C(=O)N[C@@H](Cc4ccccc4)[C@H](O)CNC4CCCCC4)cc13)N(CC)S(=O)(=O)CC2", "note": "[TCMDC-135572]", "% Inhibition": 99.29},
      {"molecule": "COc1ccc(OCCCN2CCCCC2)cc1S(=O)(=O)c1ccc(OCc2ccc(C(F)(F)F)cc2)cc1", "note": "[TCMDC-132410]", "% Inhibition": 92.2},
      {"molecule": "CC(=O)Nc1ccc(CNC2Cc3ccc(-c4ccc(Cl)c(Cl)c4)cc3C2)cc1", "note": "(stereo not drawn) [TCMDC-133070]", "% Inhibition": 12.53},
      {"molecule": "O=S(=O)(ON=C1CCc2ccccc21)c1ccc(Cl)cc1", "note": "[TCMDC-125427]", "% Inhibition": 20.26},
      {"molecule": "Fc1ccc2nc(-c3ccc(-c4cccc(CN5CCN(CCN6CCOCC6)CC5)c4)cc3)[nH]c2c1", "note": "[TCMDC-133936]", "% Inhibition": -11.53},
      {"molecule": "Oc1cccc(-c2nc(-c3ccccc3)c(-c3ccc(Oc4ccc(-c5[nH]c(-c6cccc(O)c6)nc5-c5ccccc5)cc4)cc3)[nH]2)c1", "note": "[TCMDC-125666]", "% Inhibition": -19.27},
      {"molecule": "O=C(Cc1cnc[nH]1)Nc1ccc(-c2ccc(-c3nc4ccc(F)cc4[nH]3)cc2)cc1", "note": "[TCMDC-136781]", "% Inhibition": -5.638},
      {"molecule": "Fc1cccc(COc2ccc(Nc3ncnc4sc(C#C[C@H]5CC[C@H](CNCC(F)(F)F)N5)cc34)cc2Cl)c1", "note": "[TCMDC-135422]", "% Inhibition": -57.82},
      {"molecule": "CCCCCCCN1CC[C@@H](CCC(O)c2ccnc3ccc(OC)cc23)[C@@H](CC)C1", "note": "(stereo partly shown) [TCMDC-138954]", "% Inhibition": 9.095},
      {"molecule": "COc1ccc(Nc2ncc(C#N)c(Nc3ccccc3C(N)=O)n2)cc1N1CCN(C)CC1", "note": "[TCMDC-134117]", "% Inhibition": -97.62},
      {"molecule": "Cc1ccc(Oc2cnn(C)c(=O)c2Nc2cccc(C(=O)NCCc3ccccn3)c2)c(C)c1", "note": "[TCMDC-124786]", "% Inhibition": 34.52},
      {"molecule": "O=C(N[C@@H](Cc1ccccc1)[C@H](O)CNC1CCc2ccccc2C1)c1cc(C2CCCC2)cc(N2CCCC2=O)c1", "note": "(stereo partly shown) [TCMDC-134647]", "% Inhibition": -1.727},
      {"molecule": "CCCCc1ccc(CCNCCCCCCNCCc2ccc(O)c(O)c2)cc1", "note": "[TCMDC-131281]", "% Inhibition": 122.8},
      {"molecule": "O=C(O)C(F)(F)F.c1cc(-c2ccc(CNCCCN3CCOCC3)cc2)cc(-c2nc3ccccc3[nH]2)c1", "note": "[TCMDC-132548]", "% Inhibition": 54.17},
      {"molecule": "COc1ccc(C2C(C(=O)Nc3cc(OC)c(OC)c(OC)c3)c3cc(OC)c(OC)cc3C(=O)N2C)cc1", "note": "(stereo not shown) [TCMDC-125141]", "% Inhibition": 92.28},
      {"molecule": "Cc1ccc(-c2nc(Nc3ccncc3)c3ccccc3n2)s1", "note": "[TCMDC-134482]", "% Inhibition": 16.52},
      {"molecule": "c1ccc(Oc2ccc(Nc3ccnc(Nc4ccc(OCCN5CCCCC5)cc4)n3)cc2)cc1", "note": "[TCMDC-138583]", "% Inhibition": -73.3},
      {"molecule": "O=C(Nc1ccc(F)cc1)NC1CCN(CCCCCNC(=O)C2CC2c2ccc(Cl)c(Cl)c2)CC1", "note": "(stereo not drawn) [TCMDC-136249]", "% Inhibition": 82.82},
      {"molecule": "CN(C)CCOc1cc(NC(=O)c2ccc(-c3ccc(Cl)cc3Cl)cc2)ccc1-c1ccccc1", "note": "[TCMDC-138835]", "% Inhibition": -44.47},
      {"molecule": "O=C(NCC1CC1)C1CCN(C(c2ccc(Cl)cc2)c2ccc(Cl)cc2)CC1", "note": "[TCMDC-135522]", "% Inhibition": -2.377},
      {"molecule": "FC(F)(F)c1ccc(/C=C/c2cncnc2Nc2ccc3nc(Cc4ccccc4)[nH]c3c2)cc1", "note": "[TCMDC-138660]", "% Inhibition": -4.612},
      {"molecule": "CCC(ON1C(N)=NC(N)=NC1(C)C)c1ccccc1", "note": "(stereo not drawn) [TCMDC-131604]", "% Inhibition": -12.67},
      {"molecule": "Cc1cc(Nc2ncc(Cl)c(Nc3ccccc3C(N)=O)n2)n[nH]1", "note": "[TCMDC-134170]", "% Inhibition": -34.04},
      {"molecule": "O=C(Cc1n[nH]c(=O)c2ccccc12)Nc1cccc(C(=O)Nc2cccc(C(F)(F)F)c2)c1", "note": "[TCMDC-125260]", "% Inhibition": 48.65},
      {"molecule": "COc1cc2nc(C)nc(Nc3cccc(Br)c3)c2cc1OC", "note": "[TCMDC-131939]", "% Inhibition": -0.682},
      {"molecule": "CCOc1c(Cl)cc(Cl)cc1CNCCCNc1nc2ccccc2[nH]1", "note": "[TCMDC-140104]", "% Inhibition": 21.3},
      {"molecule": "CS(=O)(=O)CCCNCc1ccc(-c2cc3c(Nc4ccc(OCc5ccccc5)cc4)ncnc3cn2)o1", "note": "[TCMDC-138081]", "% Inhibition": 11.38},
      {"molecule": "C=CC(=O)Nc1ccc(Cl)cc1C(O)c1ccccc1", "note": "(stereo not shown) [TCMDC-131787]", "% Inhibition": 1.536},
      {"molecule": "C=CCOC(=O)N1CCC(CNCc2cccc(-c3cccc(-c4nc5ccccc5[nH]4)c3)c2)C1.O=C(O)C(F)(F)F", "note": "(stereo not drawn) [TCMDC-133046]", "% Inhibition": -7.738},
      {"molecule": "CNc1ccc(CNCc2ccc(-c3ccc(-c4nc5ccc(F)cc5[nH]4)cc3)cc2)cc1", "note": "[TCMDC-132980]", "% Inhibition": -78.33},
      {"molecule": "CCCCCN1CCCN(Cc2cccc(NC(=O)c3cc4ccccc4s3)c2)CC1", "note": "[TCMDC-141872]", "% Inhibition": 97.12},
      {"molecule": "Cl.Oc1ccc(C2CNCCc3c2cc(O)c(OCc2ccccc2)c3Cl)cc1", "note": "(stereo not drawn) [TCMDC-141979]", "% Inhibition": 17.32},
      {"molecule": "NC(=O)c1sc(-n2cnc3ccc(C(=O)NCCN4CCOCC4)cc32)cc1OCc1ccccc1C(F)(F)F", "note": "[TCMDC-135181]", "% Inhibition": -45.79},
      {"molecule": "O=C(Nc1ccc(-c2csc(-c3nc4ccccc4[nH]3)c2)cc1)Nc1ccc(F)c(F)c1F", "note": "[TCMDC-133221]", "% Inhibition": 23.86},
      {"molecule": "c1cncc(Oc2ccc(Nc3ccnc4cc(-c5cccc(CNCCN6CCOCC6)c5)ccc34)cc2)c1", "note": "[TCMDC-138492]", "% Inhibition": 84.98},
      {"molecule": "COc1cccc2c1CCN(CCN1CCC(CNC(=O)c3ccc(-c4ccc(C#N)cc4)cc3)CC1)C2", "note": "[TCMDC-134140]", "% Inhibition": 16.45},
      {"molecule": "Fc1ccc(N(c2nc(-c3cc(F)cc(C(F)(F)F)c3)cs2)C2CCNCC2)cc1", "note": "[TCMDC-136656]", "% Inhibition": 103.4},
      {"molecule": "C=CC12CCN(CC1)C(C(O)c1ccnc3ccc(OC)cc13)C2", "note": "(stereo not shown) [TCMDC-124047]", "% Inhibition": -22.19},
      {"molecule": "CC1(C)N=C(N)N=C(N)N1OCCCCOc1ccccc1", "note": "[TCMDC-131658]", "% Inhibition": 4.25},
      {"molecule": "O=C(Nc1cccc(-c2cccc(-c3nc4ccc(C(F)(F)F)cc4[nH]3)c2)c1)c1ccc(=O)[nH]n1", "note": "[TCMDC-137031]", "% Inhibition": -1.351},
      {"molecule": "CN(C)c1ccc(C=Cc2nc(=O)c3ccccc3o2)cc1", "note": "[TCMDC-123870]", "% Inhibition": 44.95},
      {"molecule": "Cn1c(Nc2cc(C(C)(C)C)on2)nc2cc(Nc3ccnc(Nc4ccc(CS(C)(=O)=O)cc4)n3)ccc21", "note": "[TCMDC-141890]", "% Inhibition": 82.06},
      {"molecule": "CC1(C)N=C(N)N=C(N)N1OCCCc1cccc(C(F)(F)F)c1", "note": "[TCMDC-131651]", "% Inhibition": -2.569},
      {"molecule": "CC(C)CNCc1cccc(-c2ccc(CN(C(=O)NCCc3ccccc3)C3CCN(Cc4ccccc4)CC3)cc2)c1", "note": "[TCMDC-140622]", "% Inhibition": 85.53},
      {"molecule": "O=C(Nc1ccc(Cl)c(Cl)c1)N1CCc2cc3nccc(N4CCN5CCC[C@H]5C4)c3cc21", "note": "[TCMDC-140055]", "% Inhibition": 49.62},
      {"molecule": "O=C(Nc1ccc(C(F)(F)F)cc1)NC1CCN(c2ccnc3ccccc23)C1", "note": "(stereo not shown) [TCMDC-133578]", "% Inhibition": 40.18},
      {"molecule": "O=C(Nc1cccc(CN2CCCN(Cc3ccc(O)cc3)CC2)c1)c1cc2ccccc2s1", "note": "[TCMDC-141878]", "% Inhibition": 32.43},
      {"molecule": "CCOc1ccc(C(C)NC(=O)c2cc(Cl)ccc2OC)cc1OCC", "note": "(stereo not shown) [TCMDC-125016]", "% Inhibition": 67.36}
    ]}
  ]
}
